Source: PubChem (National Center for Advancing Translational Sciences (NCATS))
Most compounds without a hit are left out; they make up all but 19% or so of the library.
TDP1 cell noCPT – qHTS for Inhibitors of human tyrosyl-DNA phosphodiesterase 1 (TDP1): qHTS in cells in absence of CPT. DT40 Tdp1-/- hTDP1 cells, no CPT, ATP luminescence, 48 h. Potency, µM (series often up to 46.2 µM), without a hit: at the highest dose activity change, negative = growth inhibition, hits mostly inhibitors. 420,000 tested, 15% active; further: potency means the concentration at half of the fitted maximal effect; nearly all actives have a fitted effect of over 55% in size
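Luminescent ATP content (CellTiter-Glo) served as the growth readout. Knockout chicken DT40 cells expressing human TDP1 were exposed to compounds without camptothecin for a minimum 48 hr at 37 °C.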
TDP1 cell CPT – qHTS for Inhibitors of human tyrosyl-DNA phosphodiesterase 1 (TDP1): qHTS in cells in presence of CPT; chicken DT40 Tdp1-/-;hTDP1 cells + 20 nM CPT, ATP luminescence, 48 h; Potency, µM (top dose mostly 46.2 µM), for inactives: top-dose activity change, negative = growth inhibition, most hits filed as inhibitors; 420,000 tested, 12% active; AID 686979, 2013; further: potency means the concentration at half of the fitted maximal effect; nearly all actives have a fitted effect of over 55% in size
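Chicken DT40 Tdp1-/- cells stably complemented with human TDP1 were seeded at 400 cells/well in medium containing 20 nM camptothecin, exposed to pin-transferred compounds, and grown at 37 °C for at least 48 hr. Viability was read as ATP luminescence.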
IL-1B inflam inh – qHTS for Inhibitors of Inflammasome Signaling: IL-1-beta AlphaLISA Primary Screen | THP-1 LPS/ATP IL-1B secretion, AlphaLISA, 16 h; hits give low values | activity change, % at 57.5 µM | 360,000 tested, 4.7% active | AID 743279, 2014; in the data active means activity change below about -50%; inconclusive means mostly about -30% to -49%
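Secreted IL-1B measured by AlphaLISA bead assay after 16 h compound exposure of THP-1 cells; compounds (final up to 57.5 uM) added 1 h before LPS (250 ng/mL) and ATP (1.25 mM) stimulation; lower signal means less secretion.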
ELG1 repair inh – qHTS screen for small molecules that inhibit ELG1-dependent DNA repair in human embryonic kidney (HEK293T) cells expressing luciferase-tagged ELG1; 330,000 tested, 2.3% active; HEK293T ELG1-luciferase reporter, luminescence, 16 h; DNA damage induced by 5-fluorouridine; Potency, µM (doses to about 46.1 µM), inactives show at the highest dose activity change, negative = inhibition, hits mostly inhibitors; AID 504467, 2011; further: potency means the concentration at half of the fitted maximal effect; nearly all actives have a fitted effect of over 55% in size
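Step one: seed 2,000 cells per well. Step two: pin-transfer compound or DMSO alongside 5-fluorouridine. Step three: incubate 16 hr, 37 °C, 5% CO2. Step four: add ONE-Glo, wait 30 min, read luminescence.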
HT1080-NT tox – qHTS for induction of synthetic lethality in tumor cells producing 2HG: qHTS for the HT-1080-NT fibrosarcoma cell line | HT-1080-NT fibrosarcoma viability, CellTiter-Glo ATP luminescence, 48 h | Potency, µM (top dose mostly 46.1 µM), inactives show at the top dose activity, negative = less viability, actives largely listed as cytotoxic | 360,000 tested, 1.6% active;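 further: NT is the 2HG producing partner of a matched IDH1 knockdown line; potency means the concentration at half of the fitted maximal effect; 0% = DMSO-treated cells and -100% = media-only wells without cells; nearly all actives have a fitted effect of over 55% in size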
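HT-1080-NT fibrosarcoma cells (2HG-overproducing), 750 cells/well in RPMI with 5% FBS, dosed after 2 h and incubated 48 h at 37C. CellTiter-Glo luminescence normalized to DMSO and no-cell wells; concentration-response curves fitted and classed.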
HT1080 IDH1KD tx – qHTS for induction of synthetic lethality in tumor cells producing 2HG: qHTS for the HT-1080-IDH1KD cell line | AID 686971, 2013 | Potency, µM (top dose mostly 46.1 µM), for the others: top-dose activity, negative = toxicity, hits mostly cytotoxic | 360,000 tested, 2% active | HT-1080 IDH1 knockdown viability, ATP luminescence, 48 h;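 further: potency means the concentration at half of the fitted maximal effect; 0% = DMSO wells and -100% = cell-free medium wells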
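HT-1080-IDH1KD cells (IDH1 knocked down), 750/well in RPMI with 5% FBS, treated with compound 48 h at 37 degrees C. Viability by CellTiter-Glo luminescence, normalised to DMSO and no-cell wells; concentration-response curves classed.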
* = called active by the depositor; ? = inconclusive; · = no result shown. Unless noted, the call rests on the fitted dose curve; in most records, active means well fitted curve in the direction sought with a large enough effect; inconclusive means small, poorly fitted or top-dose-only effect, or another doubt; inactive means no such curve, though single readings can be large; an effect the other way counts as inactive or inconclusive. Unless noted, on the % scale 0 is the no-effect control and ±100 the full control effect.

SMILES | TDP1 cell noCPT | TDP1 cell CPT | IL-1B inflam inh | ELG1 repair inh | HT1080-NT tox | HT1080 IDH1KD tx
CN1/C(=C\C=C2/C(=O)Oc3ccccc3C2=O)C(C)(C)c2ccccc21 | ? | ? | ? | -6.6% | ? | ?
COc1cccc(CNC(=O)C2CCN(c3nnc(-n4c(C)ccc4C)s3)CC2)c1 | 14.6µM* | ? | · | · | · | ·
C=CCNC(=S)N1CCN(c2cc3c(cc2F)c(=O)c(C(=O)O)cn3CC)CC1 | ? | ? | ? | ? | 14.5% | 0.6%
CCc1nc2ccc(C(=O)Nc3ccc(OC)c(OC)c3)cn2c1N(C)C(=O)Cc1ccccc1 | -2.9% | 14.6% | -2.9 | · | 9.1% | 14.8%
O=C(CSc1nc(-c2ccccc2)cs1)Nc1nccs1 | 16.4µM* | ? | 36.5 | -3.0% | ? | ?
Cc1ccc(/C=C(\NC(=O)c2ccccc2)C(=O)NC2CCN(Cc3ccccc3)CC2)o1 | 5.4% | 2.8% | -20.7 | 10.7% | 11.8% | 14.2%
Cc1ccccc1Nc1nn2c(=O)c3ccc(C(=O)NCC(C)c4ccccc4)cc3nc2s1 (centres undefined) | 14.6µM* | 14.6µM* | · | · | · | ·
CCOC(=O)[C@H]1[C@H]2COc3ccc(Br)cc3[C@H]2N2C(=O)CNC(=O)[C@@]12C | -24.4% | -13.9% | -5.6 | -7.6% | 0.0% | 15.8%
Cc1cc(NC(=O)Cc2c(F)cccc2Cl)no1 | ? | 14.6µM* | 2.8 | 3.6% | 4.8% | -9.9%
O=C(C1CCN(S(=O)(=O)N2CCC3(CC2)OCCO3)CC1)N1CCC(Cc2ccccc2)CC1 | ? | ? | -64.3* | ? | 0.0% | 3.5%
CC(C)CCNC(=O)C(=O)NCc1ccccc1 | -4.3% | 9.8% | 23.8 | 9.9% | ? | 7.4%
COc1ccc(OC)c(CCNC(=O)c2cccc(NC3=NC4CS(=O)(=O)CC4S3)c2)c1 (centres undefined) | 5.7% | -1.1% | -11.4 | 1.1% | -0.9% | 10.8%
CCOc1ccc(-n2c(=O)c3c4c(sc3n(CC(=O)NC(C)CC)c2=O)CCC4)cc1 (centres undefined) | -14.6% | 18.1% | · | · | · | ·
O=c1[nH]cc(S(=O)(=O)N2CCN(c3ccc(F)cc3)CC2)c(=O)[nH]1 | 1.3% | -9.4% | 6.4 | · | 0.3% | -2.2%
CCOc1ccc(CC(=O)NCCS(=O)(=O)N2CCN(c3ccc(OC)cc3)CC2)cc1 | -29.9% | -24.6% | · | · | · | ·
Cc1ccc(C(O)(C(=O)NN(C(=O)c2ccccc2)c2ccccc2)c2ccc(C)cc2)cc1 | ? | ? | 4.0 | -26.9% | -17.7% | -21.4%
O=C1/C(=C/c2ccccc2)CCC1C1CCCC1 (centres undefined) | 6.5% | 3.3% | -11.4 | ? | -5.1% | -2.3%
OC(Cc1ccc2ccccc2n1)c1c(Cl)cccc1Cl (centres undefined) | -25.6% | 3.7% | · | · | · | ·
CC(NC(=O)c1ccc([N+](=O)[O-])o1)C1CC2CCC1C2 (centres undefined) | ? | 20.6µM* | -91.8* | -12.2% | ? | ?
CC(Oc1ccccc1)C(=O)Nc1ccccc1C(=O)OCc1cc(=O)n2nc(C3CC3)sc2n1 (centres undefined) | 7.31µM* | 3.66µM* | · | · | · | ·
COc1cccc(-n2c([S-])c(C(=O)Nc3ccc(S(=O)(=O)N4CCOCC4)cc3)[n+]3cc(C(N)=O)ccc23)c1 | ? | -29.9% | 1.0 | 6.6% | 9.3% | 9.9%
Cc1cc(F)ccc1NCc1ccccc1-c1nnc(-c2ccccc2Cl)o1 | 20.6µM* | ? | · | · | · | ·
Oc1ccccc1C1=NN(c2ccccc2)C(c2ccc(F)cc2)C1 (centres undefined) | ? | -15.5% | -6.9 | -13.3% | -8.7% | -5.7%
Cc1c(C(=O)N2CCC2)oc2c(F)cccc12 | -8.6% | -3.6% | 13.0 | -1.2% | -1.5% | 8.7%
COc1cc(C(=O)Nc2ccc(NC(=O)C3CCCCC3)nc2)cc(OC)c1OC | 18.4µM* | ? | -1.3 | -6.1% | ? | ?
SMILES | TDP1 cell noCPT | TDP1 cell CPT | IL-1B inflam inh | ELG1 repair inh | HT1080-NT tox | HT1080 IDH1KD tx
CN(C)c1ccc(SC#N)cc1 | -23.2% | -4.4% | -99.4* | 18.3µM* | -1.4% | -14.0%
CC1(C)CC(C#N)(N2CCOCC2)CCO1 (centres undefined) | ? | 2.91µM* | 15.5 | · | -0.2% | 0.1%
CCc1cccc2c(C(=O)CSc3nncn3C)c[nH]c12 | 4.3% | -4.0% | 20.4 | ? | 0.6% | 9.4%
Cc1ccc(-c2noc(CSc3nnc(Cc4cccs4)n3-c3ccccc3)n2)cc1 | 20.6µM* | 20.6µM* | -2.6 | -17.8% | 0.3% | -8.3%
CCN1C(=O)[C@H]2[C@@H](c3ccc(C)cc3)N[C@]3(CCCN(Cc4ccc(OC)cc4)C3=O)[C@H]2C1=O | ? | ? | 11.8 | · | 11.1% | 0.0%
COc1ccc2c(c1)c1c(c(=O)n(-c3ccccc3)c(=O)n1CC(=O)Nc1ccc(C)c(C)c1)n2C | 0.3% | 0.0% | · | · | · | ·
NC1=NC(=O)S/C1=C\c1ccc(F)cc1 | -15.6% | -6.2% | -7.5 | 8.7% | 23.1µM* | ?
CC1COc2ccccc2N1C(=O)c1ccc(Cl)cc1 (centres undefined) | -20.3% | -7.0% | 15.8 | -7.6% | 1.7% | 5.9%
CCCNC(=O)Cn1c(=O)cc(C)c2c(C)nn(-c3cccc(F)c3)c21 | -18.2% | -16.8% | · | · | · | ·
C=CCn1c(C)cc(C(=O)CSc2nc3ccccc3[nH]2)c1C | 9.2µM* | 20.6µM* | -65.4* | ? | 4.2% | ?
CCC[C@@H](CN1CCC[C@H]1CN1C(N)=NC[C@H]1CC(C)C)N1C[C@@H]([C@H](C)CC)N(CCCC2CCCC2)C1=N | 16.4µM* | 20.6µM* | -57.6* | -2.2% | -2.4% | -8.7%
Cc1ccc(S(=O)(=O)N(C)C)cc1NC(=O)COC(=O)c1c(-c2ccccc2)noc1C | ? | -23.4% | -7.8 | -22.5% | 4.2% | 4.3%
CC1=C(C(=O)N(C(C)C)C(C)C)CC(CC(=O)NCCN2CCOCC2)C(=O)N1Cc1ccccc1 (centres undefined) | 3.9% | 10.9% | 29.5 | · | 13.0% | 8.7%
